ATXN2 expr inh – inhibitors of ATXN2 expression; 360,000 compounds, 0.72% hits; HEK-293 ATXN2-luciferase reporter, luminescence, 24 h; Potency, µM (titrated, usually from 57 µM), without a hit: at the top dose activity change, negative = inhibition, hits mostly inhibitors; further: potency means the concentration at half of the fitted maximal effect; on the % scale 0 is the no-effect control and ±100 the full control effect; nearly all actives have a fitted effect of over 55% in size
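qHTS (up to 57 uM final) was run with 24 h compound exposure of reporter cells at 37 °C. Each well was multiplexed: SteadyGlo luminescence measured ATXN2-luciferase expression after a fluorogenic Gly-Phe-AFC viability readout (25 uM final).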
HepG2 viability – HepG2 cytotoxicity, counter-screen for TGF-b inhibitors | HepG2 CAGA-GFP viability, ATP luminescence, 18 h | Potency, µM (doses to about 46.1 µM), for the others: top-dose activity change, negative = cytotoxicity, usual class: cytotoxic | 410,000 compounds, 0.76% hits | AID 588856; further: potency means the concentration at half of the fitted maximal effect
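HepG2 CAGA-GFP cells (1000/well, DMEM with 1% FBS) received compound, then TGF-beta at 500 pg/mL final, and were incubated 18 hours at 37 degrees C. Viability was read by CellTiter-Glo luminescence. Media-only wells were set as complete cell-killing and DMSO as no toxicity.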
D3 antag – D3 dopamine receptor (human) antagonism; 360,000 compounds, 2.5% hits; D3R cells, DiscoveRx beta-arrestin luminescence, antagonist mode; active compounds read low; P35462; max response, negative = inhibition, %; in the data active means max response below about -50%; inconclusive means no clear call, values can overlap the other calls; further: on the % scale 0 is the no-effect control and ±100 the full control effect
Target sequence (P35462 whole entry, looked up): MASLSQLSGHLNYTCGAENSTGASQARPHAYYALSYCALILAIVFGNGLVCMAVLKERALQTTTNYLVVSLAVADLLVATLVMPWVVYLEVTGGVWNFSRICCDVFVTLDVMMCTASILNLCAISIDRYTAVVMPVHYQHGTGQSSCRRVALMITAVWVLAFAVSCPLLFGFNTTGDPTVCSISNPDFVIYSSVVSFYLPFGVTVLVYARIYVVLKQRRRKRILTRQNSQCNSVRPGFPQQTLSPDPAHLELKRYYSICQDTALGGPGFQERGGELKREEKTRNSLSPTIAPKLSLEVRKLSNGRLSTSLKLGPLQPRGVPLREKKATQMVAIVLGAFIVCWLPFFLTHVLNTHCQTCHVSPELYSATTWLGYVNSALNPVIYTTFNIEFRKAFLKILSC
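Cells plated overnight at 1500 cells/well, then exposed to library compounds with dopamine controls for 90 minutes at 37 degrees C. DiscoveRx reagent added for 30–60 minutes at room temperature; luminescence read, quantitative HTS format.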
D3 ag – D3 dopamine receptor (human) agonism | D3R DiscoveRx beta-arrestin cells, luminescence, 90 min | P35462 | 410,000 compounds, 0.58% hits | max activation, % | AID 652048; in the data active means max activation above about 30%; further: 0% is about no effect
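Agonist mode: compounds and dopamine controls were applied to plated cells for 90 min at 37 degrees C after an overnight attachment at 1500 cells/well. Luminescent read-out followed 30 - 60 minutes at room temperature with DiscoveRx detection reagent.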
TGFb inhibitor – TGF-b pathway inhibition; HepG2 CAGA-GFP TGF-b/SMAD3 reporter, GFP fluorescence, 18 h; TGF-beta stimulated, 500 pg/mL final; 410,000 compounds, 1.2% hits; AID 588855; Potency, µM (titrated, usually from 46.1 µM), for inactives: top-dose activity, negative = inhibition, actives largely listed as inhibitors; further: potency means the concentration at half of the fitted maximal effect; on the % scale 0 is the no-effect control and ±100 the full control effect; nearly all actives have a fitted effect of over 65% in size
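HEPG2 CAGA-GFP, 1000 cells/well; 2 h settle, 37 C; cpd via pin tool; TGF-b 500 pg/mL final; 18 h, 37 C; GFP imaging ex488/em500-530; %Activity normalised to -TGF-b and +DMSO controls; CRC fit, curve class.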
ATXN viability – viability counter-screen for ATXN expression inhibitors; S2 cells (HEK-293 line with an ATXN2-luciferase reporter) viability, CellTiter-Fluor protease fluorescence, 24 h; Potency, µM (titrated, usually from 56.7 µM), usual class: cytotoxic; 400,000 compounds, 0.49% hits; AID 651635; further: potency means the concentration at half of the fitted maximal effect; nearly all actives have a fitted effect of over 40% in size
* = called active by the depositor; i = inactive; ? = inconclusive; · = not tested or not shown; [ ] = remark or other dose. An excerpt weighted towards active compounds, which were near 4.7% of everything screened. Unless noted, the call rests on the fitted dose curve; in most records, active means well fitted curve in the direction sought with a large enough effect; inconclusive means small, poorly fitted or top-dose-only effect, or another doubt; inactive means no such curve, though single readings can be large; an effect the other way counts as inactive or inconclusive.

SMILES	ATXN2 expr inh	HepG2 viability	D3 antag	D3 ag	TGFb inhibitor	ATXN viability
Cc1cc(N2CCN(c3ccc(C(F)(F)F)cc3[N+](=O)[O-])CC2)c2ccccc2n1	·	-61%	0	1	10µM*	·
Nc1ccc(/C=C/c2ccc3cccnc3c2)cc1	·	-12%	·	·	-9%	·
CCOc1cc(NC(C)=O)ccc1C(=O)OC	13%	·	·	10	·	i
CO/N=C(\C(=O)N[C@@H]1C(=O)N2C(C(=O)[O-])=C(C[n+]3ccc(N)n3CCO)CS[C@H]12)c1csc(N)n1	·	·	·	-1	·	·
O=C(Cn1nnc(-c2ccccc2-n2cnnn2)n1)NCc1ccccc1	11%	-17%	-109*	-3	-5%	i
Cc1oc(-c2cccc(Cl)c2)nc1CS(=O)(=O)CC(=O)NC(C)CCc1ccccc1 (centres undefined)	?	-34%	·	11	10µM*	?
CCOC(=O)c1ccc(N2C(=O)c3n[nH]c(-c4ccco4)c3C2c2ccc([N+](=O)[O-])cc2)cc1 (centres undefined)	?	-30%	-22	5	?	?
CC(C)OP(=O)(OC(C)C)/C(C=O)=N\Nc1ccc([N+](=O)[O-])cc1	·	-81%	-11	-5	?	28µM*
COc1cc(OC)c2cc(C(=O)N/N=C/c3cccc(OC)c3O)[nH]c2c1	3.2µM*	-22%	21	0	?	?
COC(=O)c1ccc2nc(Nc3nc4ccc(F)cc4s3)sc2c1	?	-35%	6	7	18µM*	i
Cc1ccc(CNC(=O)C2CCN(S(=O)(=O)N3CCOCC3)CC2)cc1	-1%	-1%	7	40*	-9%	i
CCOc1ccc(Nc2nc(N)c(C(=O)c3ccccc3Cl)s2)cc1	·	-46%	·	70*	3.5µM*	·
COc1ccc(C(=O)/C=C2/C(=O)Nc3ccccc32)cc1OC	·	-15%	-1	0	-2%	?
CN1CCN(c2ccccc2NC(=O)c2ccc(N3CCCCC3)c([N+](=O)[O-])c2)CC1	0%	-23%	-2	-7	0%	?
Cc1cc2c(cc1NC(=O)c1ccc(C(C)(C)C)cc1)n(C)c(=O)c(=O)n2C	-17%	-4%	·	6	-24%	?
Cc1oc(-c2ccccc2Cl)nc1CS(=O)(=O)CC(=O)NC(C)c1ccccc1 (centres undefined)	-6%	-23%	11	-1	?	i
CCOC(=O)CCn1cnc2onc(-c3cc(OC)ccc3Cl)c2c1=O	8%	-3%	·	0	-25%	i
COc1ccc(Nc2nc(NCc3ccco3)nc(N/N=C/c3ccccc3F)n2)cc1	0%	-67%	-54*	-7	-2%	i
O=C(CNC(=O)C1COc2ccccc2O1)N/N=C\c1cccc(O)c1 (centres undefined)	0%	-13%	-1	3	-8%	i
Cc1cc(N)ccc1-n1c(C)ccc1C	-5%	-31%	-11	-3	-9%	i
CCN(CC)CCCCN1c2ccccc2Sc2ccccc21	?	-83%	-107*	-13	?	?
O=C(O)C1CC=CCC1C(=O)N1CC=C(c2ccccc2)CC1 (centres undefined)	-2%[11.3 µM]	-4%	-62*	-12	-9%	i
Cc1cccc(N2CCN(c3ncnc4c3nc3n4CCCCC3)CC2C)c1 (centres undefined)	·	-85%	·	12	?	·
C[C@@H](O)[C@H]1C(=O)N2C(C(=O)O)=C([C@H]3CCCO3)S[C@H]12	2%	·	·	-2	·	i
O=C(Nc1sc2c(c1C(=O)O)CCC2)c1ccccc1	-6%	-28%	-52*	-3	0%	i
SMILES	ATXN2 expr inh	HepG2 viability	D3 antag	D3 ag	TGFb inhibitor	ATXN viability
COc1ccc2[nH]c(S(=O)Cc3ncc(C)c(OC)c3C)nc2n1 (centres undefined)	12%	·	·	2	·	i
CCOC(=O)c1sc(NS(=O)(=O)c2ccc(NC(C)=O)cc2)nc1C	0%	7%	11	-7	1%	i
CN(CCOCCOc1ccc2ccccc2c1)Cc1ccccc1	-11%	-36%	-64*	1	?	i
Cc1ccc(C)c(CN2CCC(n3nccc3NC(=O)CCCc3ccccc3)CC2)c1	-20%	-29%	-65*	-18	?	i
CCOc1cc(/C=C2\SC(=S)N(NS(=O)(=O)c3ccccc3)C2=O)ccc1O	·	-23%	-15	-8	3%	11µM*
CCCS(=O)(=O)c1nc(S(=O)(=O)c2ccc(C)cc2)c(NCc2ccccc2)s1	·	4%	·	-13	·	·
COc1ccc(NC(=S)NCCCN2CCCC2)cc1Cl	-9%	-8%	-17	-2	0%	i
CCOC(=O)C1=C(N)c2ccccc2CC1C1CCCC1 (centres undefined)	·	-116%	13	-8	13µM*	i
COc1cc(/C=N/NC(=O)c2cc(-c3cccs3)nc3ccccc23)ccc1O	·	-26%	53	9	?	i
CCOC(=O)c1ccc(N2C(=O)c3n[nH]c(-c4ccco4)c3C2c2ccc(C)cc2)cc1 (centres undefined)	?	16µM*	·	8	?	28µM*
COc1cccc(C(=O)Nc2nc(-c3ccc(S(=O)(=O)N4CCOCC4)cc3)cs2)c1	16µM*	-2%	51	0	8%	?
Cc1c(C(=O)c2no[n+]([O-])c2C(=O)c2cnn(C)c2C)cnn1C	?	11µM*	?	0	7.9µM*	·
Clc1ccc(Cl)c(OCCN2CCCC2)c1	·	-10%	-75*	0	-2%	i
COC(=O)c1ccc(CSc2nc3c([nH]c4ccccc43)c(=O)n2-c2cccc(Cl)c2)o1	10%	5%	·	3	-6%	i
CC(C)(C)c1ccc(CSc2nc3c(c(=O)[nH]2)CCCC3)cc1	2%	-6%	·	8	-4%	i

Screening data from PubChem BioAssay.
